Experimental findings from PubChem BioAssay (NCATS) are described below.

Experiment [1] deals with Estrogen receptor (Homo sapiens) (UniProt P03372). In words: qHTS assay for small molecule antagonists of estrogen receptor alpha signaling (AID 588513; active means well fitted curve in the direction sought with a large enough effect in the signal ratio, with a control signal flat, not every such curve was filed as active; the % refers to the signal ratio; further: on the % scale 0 is the no-effect control and ±100 the full control effect). In short, it runs like this: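 Cells were plated at 5000/well and incubated 4 h at 37 C. Compounds were added as 1:2 dilution series, duplicates. 17-beta-estradiol (0.5nM final) was added for 18 h before CCF4 detection.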
Chain of Estrogen receptor (Homo sapiens) (P03372 whole entry, looked up): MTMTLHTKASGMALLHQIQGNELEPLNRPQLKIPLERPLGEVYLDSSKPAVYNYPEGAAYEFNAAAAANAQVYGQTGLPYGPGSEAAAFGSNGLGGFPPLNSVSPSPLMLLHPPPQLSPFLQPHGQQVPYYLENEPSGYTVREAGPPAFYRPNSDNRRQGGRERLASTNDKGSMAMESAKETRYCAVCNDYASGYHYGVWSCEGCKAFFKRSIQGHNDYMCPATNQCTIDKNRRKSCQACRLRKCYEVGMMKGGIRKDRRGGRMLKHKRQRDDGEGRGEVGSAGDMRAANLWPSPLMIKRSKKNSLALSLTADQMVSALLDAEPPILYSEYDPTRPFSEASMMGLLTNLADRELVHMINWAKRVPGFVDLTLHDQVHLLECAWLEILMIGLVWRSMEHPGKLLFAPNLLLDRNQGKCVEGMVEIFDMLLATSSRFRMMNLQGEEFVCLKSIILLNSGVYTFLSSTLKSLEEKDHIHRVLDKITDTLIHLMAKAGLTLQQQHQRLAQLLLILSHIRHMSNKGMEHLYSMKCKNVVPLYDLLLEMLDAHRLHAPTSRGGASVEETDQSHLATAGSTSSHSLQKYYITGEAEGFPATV
Background: In qHTS, concentration-response curves come from the screen itself.

For experiment [2] the target is unchanged. Description: qHTS assay for small molecule agonists of estrogen receptor alpha signaling (AID 588514; calls by dose curve;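 further: 0% = vehicle only and 100% = reference agonist; nearly all actives have a fitted effect of over 70% in size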). In short, it runs like this: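 Cells were plated at 5000/well, incubated 4 hrs at 37 C, dosed with compound titration series, incubated 18 hrs at 37 C, loaded with CCF4 dye for 2 hrs at RT, then fluorescence was read.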
Experiment [3] can be described thus: qHTS assay for small molecule antagonists of peroxisome proliferator-activated receptor delta signaling (AID 588535; active means well fitted inhibition curve with a large enough effect in the signal ratio, with a control signal flat, not every such curve was filed as active; the % refers to the signal ratio;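 on max response: cells co-treated with a PPAR-delta agonist as stimulator during compound exposure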). To be noted: HEK293T PPARd-UAS-bla, beta-lactamase FRET ratio, 18 h; 460 nm channel. The method in brief: (§1)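 Reporter: UAS-bla under PPAR-delta response element, HEK293T host. Medium: 2% charcoal/dextran FBS. Dosing: titration, 18 hrs, 37 C. Detection: CCF4, 2 hrs RT, 405 ex/460 and 530 em.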

Experiment [4] addresses Peroxisome proliferator-activated receptor delta (Homo sapiens) (UniProt Q03181). The description is as above. The method in brief: as §1
Experiment [5] is described as follows: qHTS assay for small molecule agonists of retinoid X receptor alpha signaling (AID 588544; calls by dose curve;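 on activation: 0% = DMSO basal wells and 100% = reference agonist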). The following applies: HEK293T RXRa-UAS-bla, beta-lactamase reporter, 18 h; 530 nm emission.
For experiment [6], the target named is Retinoic acid receptor RXR-alpha (Homo sapiens) (UniProt P19793). The description is as above.
Chain of Retinoic acid receptor RXR-alpha (Homo sapiens) (P19793 whole entry, looked up): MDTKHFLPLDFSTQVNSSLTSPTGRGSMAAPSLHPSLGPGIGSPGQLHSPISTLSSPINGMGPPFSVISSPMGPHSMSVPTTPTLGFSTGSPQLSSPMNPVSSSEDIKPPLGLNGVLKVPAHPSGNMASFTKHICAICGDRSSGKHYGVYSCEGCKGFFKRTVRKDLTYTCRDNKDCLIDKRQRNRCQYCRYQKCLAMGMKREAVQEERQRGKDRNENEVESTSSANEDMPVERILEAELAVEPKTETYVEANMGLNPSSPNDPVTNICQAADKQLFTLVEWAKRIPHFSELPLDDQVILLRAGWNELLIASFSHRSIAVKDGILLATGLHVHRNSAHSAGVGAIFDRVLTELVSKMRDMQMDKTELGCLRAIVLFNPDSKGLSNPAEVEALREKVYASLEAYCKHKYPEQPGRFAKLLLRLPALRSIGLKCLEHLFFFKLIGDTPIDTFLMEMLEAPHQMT
The target of experiment [7] is Thyroid hormone receptor beta (Homo sapiens) (UniProt P10828). In words: qHTS assay for small molecule agonists of thyroid hormone receptor beta signaling (AID 588545; calls by dose curve;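 further: 0% = DMSO only and 100% = 10 nM T3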). The method in brief: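 Stimulation of a TR-driven beta-lactamase reporter was quantified in GripTite HEK 293 cells. Compound series ran for 18 hrs; curves were normalized to T3 and DMSO controls and fitted to yield EC50.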
Chain of Thyroid hormone receptor beta (Homo sapiens) (P10828 whole entry, looked up): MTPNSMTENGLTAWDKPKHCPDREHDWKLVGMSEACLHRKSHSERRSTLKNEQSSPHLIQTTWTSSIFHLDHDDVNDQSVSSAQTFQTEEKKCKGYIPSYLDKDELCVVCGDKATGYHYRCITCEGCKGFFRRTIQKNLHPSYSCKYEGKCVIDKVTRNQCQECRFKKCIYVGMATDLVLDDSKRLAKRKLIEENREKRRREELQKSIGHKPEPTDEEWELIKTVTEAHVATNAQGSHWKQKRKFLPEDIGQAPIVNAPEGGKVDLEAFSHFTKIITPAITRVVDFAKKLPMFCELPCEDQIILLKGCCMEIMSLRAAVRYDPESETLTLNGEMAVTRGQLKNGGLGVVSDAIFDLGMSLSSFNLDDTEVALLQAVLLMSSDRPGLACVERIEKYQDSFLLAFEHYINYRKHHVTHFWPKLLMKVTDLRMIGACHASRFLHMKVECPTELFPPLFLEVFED

A short description of experiment [8]: qHTS assay for small molecule antagonists of retinoid X receptor alpha signaling (AID 588546; active means well fitted inhibition curve with a large enough effect in the signal ratio, with a control signal flat, not every such curve was filed as active; the % refers to the signal ratio;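 further: cells stimulated with 9-cis-retinoic acid as agonist; on the % scale 0 is the no-effect control and ±100 the full control effect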). The following applies: HEK293T RXRa-UAS-bla, beta-lactamase ratio, antagonist mode; measured here: W530 green channel, cytotoxicity proxy. In short, it runs like this:
(§2)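 Beta-lactamase reporter inhibition, read as CCF4 fluorescence ratio (ex 405, em 460/530 nm) after 2 h at RT. HEK293T UAS-bla cells, 2500/well, were stimulated with 9-cis-RA at 500 or 100 nM final alongside test compound for 18 h at 37 C.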

In experiment [9] the target is Retinoic acid receptor RXR-alpha (Homo sapiens) (UniProt P19793). The experiment is described as above. To be noted: HEK293T RXRa-UAS-bla, beta-lactamase ratio, antagonist mode. The method in brief:
as §2

The nature of experiment [10]: qHTS assay for environmental chemicals that activate the Aryl hydrocarbon Receptor (AhR) signaling pathway (AID 651777). Further: % of control where 0% means no effect; nearly all actives have a fitted effect of over 15% in size. The following applies: 1A2-DRE human hepatoma cells, luciferase, 24 h; activation: stronger effect = higher value. In short, it runs like this:
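Concentration–response screening used 1,200 1A2-DRE cells per well, 24 hr compound exposure (37 C, 5% CO2), and One-Glo luminescence as the AhR-driven CYP1A2 reporter signal.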

Experiment [11] concerns the target Peroxisome proliferator-activated receptor alpha (Homo sapiens) (UniProt Q07869). In words: qHTS assay for small molecule agonists of the peroxisome proliferator-activated receptor alpha (PPARalpha) signaling pathway (AID 651778). Further: % of control where 0% means no effect. The following applies: PathHunter PPARalpha complementation, chemiluminescence, 6 h; max response: stronger effect = higher value. In short, it runs like this: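 Cells plated at 2,000/well and held overnight at 37 C, 5% CO2, then compound added by pin tool for 6 hr; after PathHunter detection reagent and 60 min at room temperature, chemiluminescence from enzyme complementation was read.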

The nature of experiment [12]: qHTS assay for small molecule agonists of the antioxidant response element (ARE) signaling pathway measured by Nrf2-dependant transcriptional activity (AID 720636; active means well fitted curve in the direction sought with a large enough effect in the repeat runs; an effect the other way counts as inactive or inconclusive;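 further: HepG2 cells with an ARE-driven luciferase reporter; % of control where 0% means no effect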). The method in brief:
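Attachment 6 hr at 37 C, then compound versus DMSO vehicle for 16 hr in ARE-luc HepG2 cells (1% dialyzed FBS); luminescence recorded 30 min after ONE-Glo addition at room temperature.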

Experiment [13] in a line: qHTS assay for small molecule agonists of the antioxidant response element (ARE) signaling pathway measured by Nrf2-dependant transcriptional activity - cell viability counter screen (AID 720653; active means well fitted curve in the direction sought with a large enough effect in the repeat runs; an effect the other way counts as inactive or inconclusive; further: on the % scale 0 is the no-effect control and ±100 the full control effect). The following applies: ARE-bla HepG2 viability, CellTiter-Glo ATP luminescence, 16 h; max response: stronger effect = lower value. The method in brief:
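ARE-bla HepG2 cells (2,000/well) rested 5 hrs at 37C/5% CO2, then exposed to compounds in DMSO for 16 hrs. Viability was read in the same wells as intracellular ATP by luminescence, 30 min at room temperature after reagent addition.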

A short description of experiment [14]: qHTS assay for cell viability of the p53RE-bla HCT-116 cell line (AID 743292). Further: on the % scale 0 is the no-effect control and ±100 the full control effect; nearly all actives have a fitted effect of over 55% in size. The method in brief:
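Compound-exposed HCT-116 (p53RE-bla) cells, 4,000 per well, were kept 16 h at 37 C following a 5 h preincubation. Cell number was estimated from total ATP by CellTiter-Glo luminescence read after 30 min at room temperature.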

The target in experiment [15] is Nuclear receptor subfamily 1 group I member 2 (Rattus norvegicus) (UniProt Q9R1A7). In words: qHTS assay for small molecule activators of the rat pregnane X receptor (rPXR) signaling pathway (AID 651751; call rule not given here; further: 0% is about no effect). To be noted: rPXR reporter cells, luciferase (One-Glo), 24 h.
Chain of Nuclear receptor subfamily 1 group I member 2 (Rattus norvegicus) (Q9R1A7 whole entry, looked up): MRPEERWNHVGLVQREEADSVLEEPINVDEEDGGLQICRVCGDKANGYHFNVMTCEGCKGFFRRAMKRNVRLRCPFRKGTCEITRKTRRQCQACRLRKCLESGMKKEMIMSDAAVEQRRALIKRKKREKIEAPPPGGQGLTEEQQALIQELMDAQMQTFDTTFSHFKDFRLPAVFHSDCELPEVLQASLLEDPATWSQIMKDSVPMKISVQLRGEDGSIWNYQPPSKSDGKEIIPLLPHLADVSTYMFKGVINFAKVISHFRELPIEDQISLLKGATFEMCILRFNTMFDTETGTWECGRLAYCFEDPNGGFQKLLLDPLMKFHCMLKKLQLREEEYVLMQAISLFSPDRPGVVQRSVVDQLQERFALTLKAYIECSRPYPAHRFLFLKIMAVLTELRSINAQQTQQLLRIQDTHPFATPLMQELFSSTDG
The target in experiment [16] is Glucocorticoid receptor (Homo sapiens) (UniProt P04150). In words: qHTS assay for small molecule agonists of glucocorticoid receptor signaling (AID 588532; active means well fitted curve in the direction sought with a large enough effect in the signal ratio, with a control signal flat; the % refers to the signal ratio;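 further: 100% = dexamethasone at 0.1 µM and 0% = DMSO only wells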). To be noted: HeLa MMTV-bla, beta-lactamase ratio, agonist, 18 h; stronger effect = higher value; percent of dexamethasone control, DMSO zero. The method in brief:
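Titration series, up to 92 uM, applied to GRE-bla HeLa cells for 18 h at 37 C. Detection by CCF4 FRET substrate after 2 h at RT.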

Experiment [17] shares this target. Description: qHTS assay for small molecule antagonists of glucocorticoid receptor signaling (AID 588533; active means well fitted inhibition curve with a large enough effect in the signal ratio, with a control signal flat, not every such curve was filed as active; the % refers to the signal ratio;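 further: cells stimulated with 2 nM dexamethasone as agonist; on the % scale 0 is the no-effect control and ±100 the full control effect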). The method in brief:
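Antagonist-mode qHTS: compound titrations added to GRE-bla HeLa cells, then dexamethasone 2 nM final; 18 h, 37 C. CCF4 FRET fluorescence normalized to dexamethasone and DMSO; IC50 from Hill fit.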

Experiment [18] is described as follows: qHTS assay for small molecule activators of the nuclear factor-kappa B (NF-kB) signaling pathway (AID 651749; active means well fitted activation curve with a large enough effect in the signal ratio; the % refers to the signal ratio; further: series mostly up to about 77 µM; % of control where 0% means no effect). To be noted: NF-kB-bla ME-180 cells, beta-lactamase FRET ratio, 16 h; activation: stronger effect = higher value. The method in brief: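 Screening used 2,000 ME-180 reporter cells per well exposed to pinned compound (23 nL) or DMSO; after 16 hr at 37C, beta-lactamase expression under NF-kB control was assessed through FRET.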

The nature of experiment [19]: qHTS assay for cell viability of HEK293 cells (AID 743288). Further: on the % scale 0 is the no-effect control and ±100 the full control effect; nearly all actives have a fitted effect of over 50% in size. The following applies: ATP luminescence (CellTiter-Glo), 18 h; max response: stronger effect = lower value. In short, it runs like this: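 The Tox21 protocol used parental HEK293 cells treated for 18 h at 37 C with compounds delivered by pintool; ATP-coupled luminescence after 30 min at room temperature gave viability.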

Experiment [20] in a line: qHTS assay for small molecule activators of the human pregnane X receptor (PXR) signaling pathway (AID 720659; call rule not given here; further: 0% is about no effect).

Each structure is given as a SMILES string. “And” between values parts separate entries of the source, which are not always exact repeats. Equal values may be shown once. Records with an inconclusive call do not appear. The source made the active and inactive calls. Unless noted, the call rests on the fitted dose curve; in most records, active means well fitted curve in the direction sought with a large enough effect; inconclusive means small, poorly fitted or top-dose-only effect, or another doubt; inactive means no such curve, though single readings can be large; an effect the other way counts as inactive or inconclusive.

Chain of Peroxisome proliferator-activated receptor alpha (Homo sapiens) (Q07869 whole entry, looked up): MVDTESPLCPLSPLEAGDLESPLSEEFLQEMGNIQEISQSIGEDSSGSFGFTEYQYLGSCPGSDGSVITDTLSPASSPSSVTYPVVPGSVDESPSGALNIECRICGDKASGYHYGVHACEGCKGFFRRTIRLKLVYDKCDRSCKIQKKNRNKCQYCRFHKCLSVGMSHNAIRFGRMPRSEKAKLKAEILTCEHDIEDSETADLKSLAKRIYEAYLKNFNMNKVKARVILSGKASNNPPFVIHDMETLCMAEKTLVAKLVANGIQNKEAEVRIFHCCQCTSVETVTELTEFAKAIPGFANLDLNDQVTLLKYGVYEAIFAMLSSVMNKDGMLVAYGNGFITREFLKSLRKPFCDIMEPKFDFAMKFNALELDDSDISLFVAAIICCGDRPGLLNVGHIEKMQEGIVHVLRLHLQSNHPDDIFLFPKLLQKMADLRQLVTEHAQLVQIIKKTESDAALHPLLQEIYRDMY
Chain of Peroxisome proliferator-activated receptor delta (Homo sapiens) (Q03181 whole entry, looked up): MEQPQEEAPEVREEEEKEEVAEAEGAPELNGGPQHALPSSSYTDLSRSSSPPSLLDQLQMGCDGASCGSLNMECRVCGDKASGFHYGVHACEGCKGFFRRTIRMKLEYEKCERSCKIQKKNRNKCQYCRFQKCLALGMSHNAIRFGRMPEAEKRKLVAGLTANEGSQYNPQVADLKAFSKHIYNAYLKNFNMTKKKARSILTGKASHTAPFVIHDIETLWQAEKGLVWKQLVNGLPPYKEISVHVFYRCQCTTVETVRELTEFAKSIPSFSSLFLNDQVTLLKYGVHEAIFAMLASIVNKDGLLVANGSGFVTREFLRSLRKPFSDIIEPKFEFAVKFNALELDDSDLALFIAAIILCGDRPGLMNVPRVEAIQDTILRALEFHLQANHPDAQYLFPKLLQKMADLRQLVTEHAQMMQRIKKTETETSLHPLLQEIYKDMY
Chain of Glucocorticoid receptor (Homo sapiens) (P04150 whole entry, looked up): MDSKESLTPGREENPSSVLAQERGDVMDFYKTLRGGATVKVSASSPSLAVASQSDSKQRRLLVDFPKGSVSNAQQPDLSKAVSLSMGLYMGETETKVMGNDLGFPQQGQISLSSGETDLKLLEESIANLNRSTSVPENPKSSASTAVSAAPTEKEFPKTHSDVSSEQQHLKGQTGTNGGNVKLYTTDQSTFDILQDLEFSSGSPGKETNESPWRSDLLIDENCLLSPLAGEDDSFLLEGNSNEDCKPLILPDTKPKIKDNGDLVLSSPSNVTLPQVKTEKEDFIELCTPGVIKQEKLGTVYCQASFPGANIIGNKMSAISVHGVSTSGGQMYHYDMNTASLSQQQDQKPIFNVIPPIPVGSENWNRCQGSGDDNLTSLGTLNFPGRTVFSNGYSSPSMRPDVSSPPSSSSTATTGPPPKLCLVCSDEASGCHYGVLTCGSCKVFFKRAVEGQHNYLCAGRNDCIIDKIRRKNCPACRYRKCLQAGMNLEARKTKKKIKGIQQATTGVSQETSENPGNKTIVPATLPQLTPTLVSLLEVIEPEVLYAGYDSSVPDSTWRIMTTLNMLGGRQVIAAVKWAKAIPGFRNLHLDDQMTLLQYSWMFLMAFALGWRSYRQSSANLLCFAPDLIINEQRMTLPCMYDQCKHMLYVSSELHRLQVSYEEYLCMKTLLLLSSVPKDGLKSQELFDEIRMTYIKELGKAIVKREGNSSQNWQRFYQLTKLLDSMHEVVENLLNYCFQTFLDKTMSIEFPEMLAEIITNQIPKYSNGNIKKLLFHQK

Consider `COC(=O)c1cccc(C(=O)OC)c1`, for which the Potency result in experiment [1], in experiment [2], in [4], in experiment [6], in experiment [7] and in [12] was “inactive” throughout. Also, in experiment [14], the Potency result is “inactive”. The max response in experiment [3] was -2.46%; in experiment [5], -11.8%; in [8], -14.8%; in experiment [9] it was -0.335% (inactive); in experiment [11] it was 0.364% (inactive); in [13], -6.37% (inactive). The max response in [15] was 2.45% (inactive). In experiment [10], the activation is 1.87% (inactive).

As to `Cn1c(=O)[nH]c(=O)n(C2CCC(O)CC2)c1=O` (stereo unspecified), the Potency result in [1], in experiment [2], in [17], in experiment [4], in experiment [6] and in experiment [7] was “inactive” in each case. Moreover, the Potency result in experiment [12] and in experiment [14] was “inactive” each time. Besides, the activation in experiment [16] is -2.18% (inactive); in [18], -0.274% (inactive); in experiment [10], 1.88% (inactive). For the same compound, the max response is 54.4% in [3]; -1.18% in [5]; -1.59% in experiment [8]; -0.444% (inactive) in experiment [9]; -2.74% (inactive) in experiment [11]; 7.46% (inactive) in experiment [13]. Moreover, the max response in [19] was -0.781% (inactive); in experiment [15], -2.03% (inactive). The result in [20] was inactive.

As for `CC(C)c1cccc(C(C)C)c1`, the Potency result in [1], in [2], in experiment [4], in experiment [6], in experiment [7] and in experiment [14] was “inactive” throughout. In addition, the activation in experiment [16] was -12.5% (inactive); in experiment [18], -0.667% (inactive); in experiment [10] it was 2.18% (inactive). For the same compound, the max response in experiment [3] is -5.64%; in experiment [5], -9.24%; in experiment [8], -3.77%; in [9], -4.2% (inactive); in experiment [11] it was -1.99% (inactive); in experiment [13], -8.28% (inactive). Besides, the max response in experiment [19] was -5.18% (inactive); in [15], -1.81% (inactive). Besides, the result in [20] was inactive.

For `CCCCCCCCCCO`, the Potency entry in experiment [1], in experiment [2], in experiment [17], in experiment [6], in experiment [7] and in experiment [12] was “inactive” each time. Besides, in experiment [14], the Potency result was “inactive”. In addition, the activation in experiment [16] is -0.536% (inactive) and 2.82% (inactive); in experiment [18], -0.272% (inactive) and -0.916% (inactive); in [10] it was -1.2% (inactive) and 0.559% (inactive). In addition, the max response in [5] is -3.16% and -6.7%; in experiment [8], -1.67% and -3.39%; in [9], 6.68% (inactive) and -9.14% (inactive); in [11], -0.236% (inactive) and 5.87% (inactive); in experiment [19], -9.96% (inactive) and -5.95% (inactive).

Consider `O=C(O)c1ccc(C(=O)O)c(C(=O)O)c1`, for which the Potency entry in [1], in experiment [2], in experiment [4], in experiment [6], in [7] and in experiment [12] was “inactive” in each case. Moreover, in [14], the Potency entry is “inactive”. Also, the figures for the activation in [16], in [18] and in experiment [10] were -1.87% (inactive), -0.152% (inactive) and 0.771% (inactive), respectively. Also, the max response in experiment [3] is -62.8%; in experiment [5], -17.6%; in experiment [8] it was -4.49%; in experiment [9], -0.212% (inactive); in experiment [11], -1.17% (inactive); in [13], -4.75% (inactive). The max response was -0.128% (inactive) in [19] and 0.399% (inactive) in experiment [15]. Moreover, the call in experiment [20] was inactive.

For the compound `CCCCCCCC[Si](Cl)(Cl)Cl`, the Potency result in experiment [1], in experiment [2], in experiment [17], in experiment [4], in experiment [6] and in [7] was “inactive” throughout. In addition, the Potency entry in experiment [12] was “inactive”. The activation in experiment [16] was -0.511% (inactive); in experiment [18], -3.66% (inactive); in experiment [10] it was 3.53% (inactive). Moreover, the max response is -4.76% in experiment [3]; -7.78% in experiment [5]; -3.5% in experiment [8]; -13.9% (inactive) in [9]; -0.623% (inactive) in experiment [11]; -9.8% (inactive) in [13]. Besides, the max response was -3.47% (inactive) in [19] and 0.644% (inactive) in [15]. Moreover, the outcome in experiment [20] was inactive.
